The source made the active and inactive calls.
Legend:
[1] = E. coli DRC41 culture turbidity changes, primary screen, E. coli filamentation inducer project, strain DRC41, OD650, 48 h (AID 1152);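 further: E. coli MC1000 strain DRC41 lacking acrAB efflux pump and sulA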; conditions: E. coli DRC41 (acrAB sulA), higher = more signal, called active from +8 up or from −8 down
[2] = small-molecule binders of probe aLefty1, primary screen, biochemical, small-molecule microarray, 635/667 nm fluorescence (AID 1153); conditions: higher = more signal;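 further: score merges spot fluorescence with signal-to-noise ratio from the scanned slide images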
[3] = PSAC antagonists in infected red cells, primary screen, cell-based, P. falciparum Indochina, OD700, 1 h (AID 1154); conditions: P. falciparum Indochina infected RBC osmotic lysis, higher = more signal, called active from +8 up or from −8 down
[4] = PSAC antagonists in infected red cells, primary screen, cell-based, P. falciparum Indochina, OD700, 2 h (AID 1155);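 further: lysis reports solute entry through the parasite surface anion channel PSAC; channel blockers reduce lysis of infected cells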; conditions: P. falciparum Indochina infected erythrocytes, osmotic lysis OD700; higher = more signal, called active from +8 up or from −8 down
[5] = osmotic lysis modulators in infected erythrocytes, primary screen, PSAC antagonist project, cell-based, P. falciparum Indochina, OD700, 3 h (AID 1156); conditions: higher = more signal, called active from +8 up or from −8 down
[6] = PSAC antagonists in infected red cells, primary screen, cell-based, P. falciparum Indochina, OD700, 18 h (AID 1157); conditions: P. falciparum Indochina infected erythrocytes, osmotic lysis OD700, 18 h; higher = more signal, called active from +8 up or from −8 down
[7] = modulators of S6 phosphorylation in cells, primary screen, cell-based, A549, cytoblot, luminescence, serum-stimulated (AID 1158); conditions: A549 phospho-S6 cytoblot, 5 h, higher = more signal;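 further: serum-stimulated A549 lung adenocarcinoma cells; signal is phosphorylated S6 detected by cytoblot immunostaining with HRP secondary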
[8] = biological target: NADPH oxidase 2 (Homo sapiens) (UniProt P04839); assay: NOX2-dependent H2O2 signal modulators, primary screen, NOX inhibitor project, cell-based, HEK293-NOX2, PMA-stimulated, Amplex Red fluorescence (AID 1159); conditions: 45 min, higher = more signal, called active from +8 up or from −8 down; further: test concentration not given here
[9] = biological target: NADPH oxidase 4 (Homo sapiens) (UniProt Q9NPH5); assay: NOX4-dependent H2O2 signal modulators, primary screen, NOX inhibitor project, cell-based, HEK293-NOX4, tetracycline-induced, Amplex Red fluorescence (AID 1160); conditions: 45 min, higher = more signal, called active from +8 up or from −8 down
[10] = biological target: NADPH oxidase 5 (Homo sapiens) (UniProt Q96PH1); assay: NOX5-dependent H2O2 signal modulators, primary screen, NOX inhibitor project, cell-based, HEK293-NOX5, Amplex Red fluorescence (AID 1161); conditions: HEK293-NOX5, ionomycin, 45 min, higher = more signal
Chain of NADPH oxidase 5 (Homo sapiens) (Q96PH1 whole entry, looked up): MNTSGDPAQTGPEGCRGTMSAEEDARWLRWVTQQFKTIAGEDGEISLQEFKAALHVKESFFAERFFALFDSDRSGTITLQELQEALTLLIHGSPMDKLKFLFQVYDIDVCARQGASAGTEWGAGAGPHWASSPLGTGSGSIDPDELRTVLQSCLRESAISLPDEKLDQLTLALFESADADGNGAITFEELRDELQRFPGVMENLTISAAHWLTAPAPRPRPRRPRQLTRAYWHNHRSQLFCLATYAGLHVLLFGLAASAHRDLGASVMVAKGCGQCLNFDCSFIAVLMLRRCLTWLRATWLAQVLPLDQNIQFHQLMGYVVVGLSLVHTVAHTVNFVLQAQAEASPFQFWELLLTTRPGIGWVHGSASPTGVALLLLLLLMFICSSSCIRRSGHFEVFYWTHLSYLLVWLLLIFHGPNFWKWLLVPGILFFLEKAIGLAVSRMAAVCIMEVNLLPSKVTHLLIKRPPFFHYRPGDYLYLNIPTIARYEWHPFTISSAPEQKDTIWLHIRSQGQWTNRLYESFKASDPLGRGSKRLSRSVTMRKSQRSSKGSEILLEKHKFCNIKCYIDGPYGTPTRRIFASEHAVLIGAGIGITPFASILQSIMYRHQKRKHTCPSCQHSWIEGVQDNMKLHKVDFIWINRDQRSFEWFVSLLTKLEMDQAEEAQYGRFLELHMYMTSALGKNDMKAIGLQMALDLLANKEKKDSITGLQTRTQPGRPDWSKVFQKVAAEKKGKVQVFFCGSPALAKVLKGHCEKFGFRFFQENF

Chain of NADPH oxidase 2 (Homo sapiens) (P04839 whole entry, looked up): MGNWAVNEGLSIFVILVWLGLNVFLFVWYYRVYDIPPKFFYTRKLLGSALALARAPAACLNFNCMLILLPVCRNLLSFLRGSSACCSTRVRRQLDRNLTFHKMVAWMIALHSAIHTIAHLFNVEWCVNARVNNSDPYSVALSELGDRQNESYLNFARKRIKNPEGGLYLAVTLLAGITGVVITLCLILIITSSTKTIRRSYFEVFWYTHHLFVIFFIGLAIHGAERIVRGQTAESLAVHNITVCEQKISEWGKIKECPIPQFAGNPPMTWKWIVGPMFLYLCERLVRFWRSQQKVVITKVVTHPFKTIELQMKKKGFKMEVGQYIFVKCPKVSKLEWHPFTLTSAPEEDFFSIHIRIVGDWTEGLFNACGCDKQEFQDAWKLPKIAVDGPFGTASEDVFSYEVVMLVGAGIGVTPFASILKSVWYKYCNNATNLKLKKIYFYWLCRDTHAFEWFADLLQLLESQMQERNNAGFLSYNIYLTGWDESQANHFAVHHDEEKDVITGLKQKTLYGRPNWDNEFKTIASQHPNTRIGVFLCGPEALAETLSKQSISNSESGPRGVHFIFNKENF
Chain of NADPH oxidase 4 (Homo sapiens) (Q9NPH5 whole entry, looked up): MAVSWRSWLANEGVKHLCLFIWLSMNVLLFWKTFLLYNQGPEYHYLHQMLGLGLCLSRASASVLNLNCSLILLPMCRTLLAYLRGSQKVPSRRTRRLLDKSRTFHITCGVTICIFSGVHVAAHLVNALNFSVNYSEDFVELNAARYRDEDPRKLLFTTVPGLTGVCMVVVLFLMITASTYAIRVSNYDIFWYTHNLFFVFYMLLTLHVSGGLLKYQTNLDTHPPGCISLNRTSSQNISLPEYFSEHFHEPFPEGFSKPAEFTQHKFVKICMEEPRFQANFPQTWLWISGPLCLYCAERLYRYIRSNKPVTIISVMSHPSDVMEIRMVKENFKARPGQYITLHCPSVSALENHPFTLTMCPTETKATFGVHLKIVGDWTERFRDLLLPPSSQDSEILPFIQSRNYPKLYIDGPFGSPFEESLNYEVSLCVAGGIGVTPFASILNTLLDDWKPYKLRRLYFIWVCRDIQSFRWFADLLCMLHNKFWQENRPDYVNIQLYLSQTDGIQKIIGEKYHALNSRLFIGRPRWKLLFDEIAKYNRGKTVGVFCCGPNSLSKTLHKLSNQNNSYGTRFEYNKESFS

Structure (SMILES)	z-score [1]	composite z-score [2]	z-score [3]	z-score [4]	z-score [5]	z-score [6]	z-score [7]	z-score [8]	z-score [9]	z-score [10]
COC(=O)[C@]1(CO)N=C(c2ccc(OCCCO)cc2)O[C@@H]1c1ccccc1N=[N+]=[N-]	0.248 (inactive)	0.191	18.3 (active)	2.32 (inactive)	1.49 (inactive)	0.742 (inactive)	-0.315	-0.502 (inactive)	0.0857 (inactive)	-0.514
CC(CCN1CCc2nc(-c3ccccc3)c(-c3ccccc3)cc2C1)=NOC[C@@H](C)[C@H](OCc1ccccc1)C(C)C	-0.268 (inactive)	-0.0464	1.43 (inactive)	1.03 (inactive)	1.21 (inactive)	0.637 (inactive)	0.116	0.837 (inactive)	-1.74 (inactive)	-0.578
CCOC(=O)[C@H](CC(C)C)NC(=O)CCC1CC(OC(=O)NCCc2ccc(F)cc2)CC2(CCCC(COC(=O)NCc3ccccc3)O2)O1 (stereo not given in full)	-1.06 (inactive)	0.0536	3.44 (inactive)	-1.22 (inactive)	1.39 (inactive)	-1.42 (inactive)	1.78	-0.945 (inactive)	-0.797 (inactive)	-2.24
C#CCCCON=C1C[C@@H](O)[C@@H](O)[C@@H]2[C@@H]3C(=O)N(CCC(=O)OCC)C(=O)[C@@H]3CC[C@@H]12	0.425 (inactive)	0.309	16.5 (active)	1.47 (inactive)	0.146 (inactive)	0.404 (inactive)	0.194	-9.69 (active)	0.556 (inactive)	0.618
C=C(CCCC)C(=O)CC[C@@H](OC(C)=O)c1cccc(OCCO)c1	-0.462 (inactive)	-0.101	2.82 (inactive)	1.81 (inactive)	-1.27 (inactive)	0.822 (inactive)	0.0149	-1.14 (inactive)	-1.3 (inactive)	-3.02
COC(=O)c1c(CC[C@@H](CO)NC(=O)N[C@H](Cc2ccccc2)Cn2cc(-c3ccccc3N)nn2)oc(C(C)=O)c1C(=O)OC	0.144 (inactive)	0.5	29.7 (active)	15.5 (active)	0.845 (inactive)	1.73 (inactive)	0.211	-2.69 (inactive)	0.681 (inactive)	1.74
NCCCCCNC(=O)[C@@H]1C[C@@H]2C(=O)N3CCC[C@H]3C(=O)N2[C@@H]1c1cccc(OCCO)c1	-0.221 (inactive)	1.55	3.25 (inactive)	0.506 (inactive)	0.744 (inactive)	0.0814 (inactive)	0.0413	2.41 (inactive)	1.19 (inactive)	0.961
COCCCNC(=O)[C@@]1(C)c2ccccc2C(=O)N(Cc2ccc(OC(F)(F)F)cc2)[C@H]1c1ccc(CO)cc1	0.906 (inactive)	-0.191	2.23 (inactive)	0.123 (inactive)	1.06 (inactive)	-0.0648 (inactive)	-0.459	-0.599 (inactive)	1.18 (inactive)	0.247
CC(C)NC(=O)[C@@]1(C)c2ccccc2C(=O)N(Cc2cc(F)cc(C(F)(F)F)c2)[C@H]1c1ccc(CO)cc1	0.0051 (inactive)	-0.21	7.03 (inactive)	0.429 (inactive)	0.943 (inactive)	0.0608 (inactive)	-0.191	0.162 (inactive)	0.696 (inactive)	-0.117
CCCC[C@@H]1C[C@H]1[C@@H](NS(=O)(=O)c1cccc2cccnc12)c1ccc(-c2ccccc2)cc1	-1.29 (inactive)	0.0217	1.58 (inactive)	0.985 (inactive)	0.336 (inactive)	0.764 (inactive)	-0.464	0.0564 (inactive)	-1.29 (inactive)	1.21
C#C[C@@H](CC)O[Si](C#Cc1ccc(Oc2ccccc2)cc1)(C(C)C)C(C)C	-0.49 (inactive)	0.0404	0.788 (inactive)	1.4 (inactive)	-1.4 (inactive)	0.335 (inactive)	-0.724	0.278 (inactive)	-0.366 (inactive)	-1.51
COc1ccc(O[C@H]2C=C[C@@H](c3ccccc3)O[C@@H]2COC(=O)CCC(C)=NO[C@@H](C)c2cc(-c3c(C)cc(C)cc3C)no2)cc1	0.409 (inactive)	-0.378	0.595 (inactive)	0.322 (inactive)	0.488 (inactive)	0.245 (inactive)	-0.0348	1.18 (inactive)	-0.00862 (inactive)	-1.09
COC(=O)[C@@H]1N=C(c2ccc(OCCCO)cc2)O[C@@H]1c1ccccc1N=[N+]=[N-]	0.666 (inactive)	0.309	29.3 (active)	25.8 (active)	1.88 (inactive)	5.77 (inactive)	1.24	-1.24 (inactive)	-0.0584 (inactive)	-2.26
O[C@@H](Cc1ccccc1)[C@H]1C2C=CCCC(c3ccccc3)=C2CN1Cc1cccc(Cl)c1 (stereo not given in full)	3.28 (inactive)	-0.104	4.33 (inactive)	0.669 (inactive)	1.16 (inactive)	0.476 (inactive)	0.459	-0.384 (inactive)	-0.868 (inactive)	-0.41
C/C=C\[C@@H](NCc1ccccc1Br)[C@@H](O)Cc1ccccc1	-1.43 (inactive)	0.0927	-0.222 (inactive)	-1.35 (inactive)	0.0141 (inactive)	-2.52 (inactive)	0.365	-0.239 (inactive)	-1.49 (inactive)	-2.69
O=C1[C@H]2[C@H]3[C@H](O)[C@H](O)CC(=NOC[C@@H](O)COCc4ccco4)[C@H]3CC[C@H]2C(=O)N1c1cccc(Oc2ccccc2)c1	0.66 (inactive)	-0.353	3.18 (inactive)	1.15 (inactive)	1.28 (inactive)	0.795 (inactive)	0.404	-2.98 (inactive)	1.31 (inactive)	-0.185
COC(=O)CC=C[C@H](C)[C@H](CO)NS(=O)(=O)c1ccc(C)cc1	-1.48 (inactive)	-0.221	0.251 (inactive)	-0.085 (inactive)	-0.206 (inactive)	-0.119 (inactive)	-0.497	1.48 (inactive)	0.227 (inactive)	-0.484
COc1ccccc1CN1C(=O)c2ccccc2[C@@]2(Cc3ccccc3N(C(C)C)C2=O)[C@@H]1c1ccc(CO)cc1	1.74 (inactive)	0.0371	0.0937 (inactive)	-0.756 (inactive)	-0.964 (inactive)	-0.876 (inactive)	1.79	-0.437 (inactive)	0.215 (inactive)	1.04
Cc1cc2c(nc1C)CCCN2CC(O)CN1CCN(C)CC1 (stereo not given)	-0.243 (inactive)	0.0733	0.339 (inactive)	0.494 (inactive)	0.0085 (inactive)	-0.0963 (inactive)	-0.542	0.438 (inactive)	-1.07 (inactive)	-1.08

Reference: PubChem BioAssay
